Measurements reported in PubChem BioAssay AID1053188 (Broad Institute, 2014).
Several values for one entry are separate records, joined by “and”; a condition that tells them apart may be missing. Identical values can stand only once. Hit rate of the full screen: of about 83,000 compounds, about 780 (0.94%) were called active. The entries come from a sample that favours actives as a whole. A number with no mark means an inactive call.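 How the source made its calls: active means mean inhibition of at least 50% with a set share of replicates also reaching that level; inconclusive means no clear call, values can overlap the other calls; inactive means the rest.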

Assay: CD40 pathway blockade in BL2 B cells – cell-based, luciferase reporter, single point, primary screen (AID 1053188);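 further: 0% = neutral control wells and 100% = IKK inhibitor VII at 50 µM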
Conditions: BL2 NF-kB luciferase reporter, CD40L-induced, 4 h; at 10 µM; stronger effect = higher value

Question: For `CC(=O)OC1C2(CC3N4C(=O)C5(CO)SSC4(CC31O)C(=O)N5C)OC(C)C(C)(C)C2=O` (stereo not given), which inhibition is on record?
Answer: The inhibition was 107% (active).

Question: For `N=c1ccccn1Cc1ccccc1`, which inhibition is on record?
Answer: Its inhibition is 5.42%.

Question: With `CCC(C)(O)C(=O)OC1C(=O)OC2CC3C(C)=CC(=O)C(O)C3(C)C3C4(O)OCC23C1C(C)C4O` (stereo not given) as the molecule, how does the inhibition read?
Answer: Its inhibition is 107% (active).

Question: With `Cc1nc2ccc(N3CCN(C)CC3)cc2nc1C` as the molecule, how does the inhibition read?
Answer: The inhibition was -20.7%.

Question: For `c1ccc(CC2CCCCN2)cc1` (stereo not given), which inhibition is on record?
Answer: Its inhibition is -1.33%.

Question: With `Cc1cc(C(=O)OCC(=O)Nc2c(F)cccc2F)c(C)n1C1CC1` as the molecule, how does the inhibition read?
Answer: Its inhibition is -11.1%.

Question: Which inhibition does the source give for `CC(=O)N1C[C@@H]2C(c3ccc(Br)cc3)[C@H](C1)N2C` (stereo not given in full) here?
Answer: Its inhibition is -3.1% and 2.67%.

Question: For `Cc1ccc(C(C)C)c(OCC(=O)N2CCN(CC(=O)N3CCOCC3)CC2)c1`, which inhibition is on record?
Answer: The inhibition was -7.63%.

Question: For `Cc1nn(-c2ccccc2)c(C)c1NC(=O)COC(=O)Cc1ccccc1`, which inhibition is on record?
Answer: The inhibition was 3.56%.

Question: With `CCOC(=O)C1(CCc2ccccc2)CCN(Cc2ccco2)CC1` as the molecule, how does the inhibition read?
Answer: The inhibition was 11.2%.
